# In article PMC5540273 (PLoS ONE, 2017):
# Legend:
# Conditions in all cases: concentration: 1 μM, replicates: in singlicate; n = 1
# AAK1 = test system: AAK1
# ABL1-nonphosphorylated = test system: ABL1-nonphosphorylated
# ABL1-phosphorylated = test system: ABL1-phosphorylated
# ABL2 = test system: ABL2
# ACVR1B = test system: ACVR1B
# ACVR1 = test system: ACVR1
# ACVR2A = test system: ACVR2A
# ACVR2B = test system: ACVR2B
# ACVRL1 = test system: ACVRL1
# ADCK3 = test system: T1, ADCK3
# T1 construct: gene CABC1
# 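Also: KINOMEscan kinase panel screen.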
Structure (SMILES),%Inh (AAK1) [%],%Inh (ABL1-nonphosphorylated) [%],%Inh (ABL1-phosphorylated) [%],%Inh (ABL2) [%],%Inh (ACVR1B) [%],%Inh (ACVR1) [%],%Inh (ACVR2A) [%],%Inh (ACVR2B) [%],%Inh (ACVRL1) [%],%Inh (ADCK3) [%]
COCCOCCOc1cc2ncc3c4ccc(C#N)cc4[nH]c3c2cc1OC,92.1,70,53,2,0,0,6,0,0,29
Cn1cc(-c2ccc3c(c2)CCN3C(=O)Cc2cccc(Cl)c2)c2c(N)ncnc21 [GSK2606590],30,78,30,53,0,0,0,53,0,0
CN(C)Cc1ccc(-c2ccc3c(Nc4ccc(Oc5ccccn5)cc4)ccnc3c2)o1 [GW567148],0,89,32,18,0,0,0,38,0,0
CC(C)c1nc(-c2cccc(NS(=O)(=O)c3c(F)cccc3F)c2F)c(-c2ccnc(Nc3ccc(N4CCOCC4)nc3)n2)s1 [GSK2008607],0,99.8,99.3,99.4,90.5,43,0,86,11,100
CCn1c(-c2nonc2N)nc2c(C#CC(C)(C)O)nc(OC[C@H](N)c3ccccc3)cc21 [GSK943949],0,0,0,0,0,0,0,0,0,0
Cl.c1ccc(-c2ccc3c(Nc4ccc5[nH]ncc5c4)ccnc3c2)nc1 [GW440137],18,63,73,28,1,71,57,94.6,19,3
Nc1ncc(-c2cccnc2)c2scc(-c3ccc4c(c3)CCN4C(=O)Cc3ccccc3)c12 [GSK683281],24,94.1,54,62,0,0,0,0,3,5
O=C(Nc1cccc(-c2nn3ccccc3c2-c2ccnc(Nc3cccc(C(F)(F)F)c3)n2)c1)c1c(F)cccc1F [GSK292658],0,11,0,21,0,0,0,0,0,0
O=c1[nH]cc(-c2ccc(N3CCOCC3)cc2)c2sc(-c3cn[nH]c3)cc12 [GSK2276055],23,0,0,0,0,0,2,0,0,0
Cl.Cl.NCC(C(=O)Nc1cc(Br)c(-c2ccnc3[nH]ccc23)s1)c1ccccc1 (stereo not shown) [GSK1269851],78,14,32,35,67,47,0,5,0,65
COc1cc(Nc2nccc(-c3c(-c4cccc(NC(=O)c5c(F)cccc5F)c4)nn4ncccc34)n2)cc(OC)c1OC [GSK327238],13,92.9,24,80,14,0,0,0,0,0
COC(=O)Nc1nc2ccc(Oc3ccc(NC(=O)Nc4cc(C(F)(F)F)ccc4F)cc3)cc2n1C.Cl [GW692089],0,98.4,49,84,0,0,0,0,0,0
CCS(=O)(=O)c1ccc(OC)c(Nc2nccc(-c3c(-c4cccc(NC(=O)c5c(F)cccc5F)c4)nn4ncccc34)n2)c1 [GSK326180],22,4,10,10,0,10,0,0,0,0
CC(=O)N1CCN(c2ccc(Nc3nccc(-c4sc(C(C)C)nc4-c4cccc(NS(=O)(=O)c5cccc(Cl)c5)c4)n3)cn2)CC1 [GSK1660437],0,95.8,35,83,70,61,29,72,44,73
c1ccc(-c2cnc3nccnn23)cc1 [AH20685],0,0,0,5,0,17,0,0,0,0
Fc1ccc(-c2ncn(C3CCNCC3)c2-c2ccnc(Oc3ccc(-c4ccccc4)cc3)n2)cc1 [SB-245391],14,1,16,1,72,0,19,0,19,0
